“And” between values parts separate entries of the source, which are not always exact repeats. Equal values may be shown once. The campaign covered roughly 140,000 compounds. About 80 (0.06%) were called active. Rule as the data show it: active = displacement above about 50%; inactive = the rest. Many of the other results were omitted from the sample, so actives are more common in it than they were. Some structures have more than one record in an assay (separate samples or runs), and their calls can disagree.

Consider 95 compounds from PubChem BioAssay AID583 (Sanford-Burnham Center for Chemical Genomics, 2007).

Heat shock 70 kDa protein 1A (Homo sapiens), sequence (P0DMV8 whole entry, looked up): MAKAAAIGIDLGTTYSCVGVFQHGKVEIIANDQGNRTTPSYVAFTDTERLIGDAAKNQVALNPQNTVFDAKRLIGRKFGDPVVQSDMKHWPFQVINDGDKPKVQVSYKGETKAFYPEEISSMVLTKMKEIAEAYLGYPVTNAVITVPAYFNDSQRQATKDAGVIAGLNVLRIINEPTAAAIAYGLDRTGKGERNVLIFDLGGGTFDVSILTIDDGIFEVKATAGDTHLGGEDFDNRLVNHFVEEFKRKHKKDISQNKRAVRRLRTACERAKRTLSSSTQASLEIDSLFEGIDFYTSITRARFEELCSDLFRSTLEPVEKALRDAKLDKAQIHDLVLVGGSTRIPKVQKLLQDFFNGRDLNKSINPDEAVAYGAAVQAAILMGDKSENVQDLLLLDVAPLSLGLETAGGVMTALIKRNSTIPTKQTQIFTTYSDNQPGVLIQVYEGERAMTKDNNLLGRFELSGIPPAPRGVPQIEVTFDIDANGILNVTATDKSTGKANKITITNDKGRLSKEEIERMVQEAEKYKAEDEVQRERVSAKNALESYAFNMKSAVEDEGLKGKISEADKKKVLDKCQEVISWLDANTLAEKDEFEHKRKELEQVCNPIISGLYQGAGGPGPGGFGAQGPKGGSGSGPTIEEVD

The experiment addresses Heat shock 70 kDa protein 1A (Homo sapiens) (UniProt P0DMV8). In words: small molecules displacing fluorescent ligand from Hsp70 – biochemical, fluorescence polarization, primary screen (AID 583).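 Also: plate controls were vehicle for no effect and reference ligand for full effect.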 The settings on record: Hsp70 fluorescence polarization probe displacement, mP; at 20 µM; stronger effect = higher value. On the technique in general: Polarisation of emitted light reports the rotation of a fluorescent probe.
Regarding `O=C1N=c2ccccc2=C1c1sc(=O)n(-c2ccc(O)cc2)c1O`, the displacement is -21.2% (inactive).

On to `COC(=O)COc1ccc(/C=C2\C(=O)NC(=S)N(c3ccc(F)cc3)C2=O)cc1OC`, for which the displacement is 2.8% (inactive).

For the compound `CCc1nnc(SCC(=O)N2CCCc3ccccc32)nc1CC`, the displacement is 0.4% (inactive).

Consider `CCN(CC)CCCOc1c(Cl)cccc1Cl`, for which the displacement is 0.3% (inactive).

On to `Cc1ccc(C)n1-c1ccc(CC(=O)O)cc1`, for which the displacement is 23.3% (inactive).

As to `COc1cccc(OCCOc2c(Cl)cc(/C=C3/SC(=S)NC3=O)cc2OC)c1`, the displacement is 0.2% (inactive).

Take `NC1=NC(=O)/C(=C\c2ccc(-c3ccc([N+](=O)[O-])cc3)o2)S1`: the displacement was -5.8% (inactive).

Consider `CCN1C(=O)/C(=C\c2ccc(OCc3ccccc3Cl)cc2)SC1=S`, for which the displacement is -2.5% (inactive).

Take `Cc1ccc(C)n1-c1sccc1C(=O)O`: the displacement is 24.9% (inactive).

As for `Nc1ccc(S(=O)(=O)O)c2cccc(O)c12`, the displacement is 34.1% (inactive) and 73.7% (active).

Consider `CC(=O)NS(=O)(=O)c1ccc(NC(=O)c2ccc([N+](=O)[O-])cc2)cc1`, for which the displacement was 6.8% (inactive).

Turning to `O=C1c2ccccc2C(=O)N1c1ccc2c(c1)C(=O)N(c1ccccc1)C2=O`, the displacement is 4.1% (inactive).

Regarding `CC(C)(C)c1ccc(OCC(=O)O)cc1`, the displacement is 4.2% (inactive).

In the case of `CCCOc1c(Cl)cc(/C=C2/SC(=S)NC2=O)cc1OC`, the displacement is 1.3% (inactive).

Consider `Cc1ccc(-c2ccccc2)n1-c1cccc(C(=O)O)c1`, for which the displacement is -1.8% (inactive).

With `Cc1c(C(=O)Nc2ccc3oc(-c4ccc(Cl)cc4Cl)nc3c2)cccc1[N+](=O)[O-]`, the displacement is -1.5% (inactive).

As for `Cc1cc(=O)[nH]c(SCC(=O)Nc2ccc(S(N)(=O)=O)cc2)n1`, the displacement is 4.4% (inactive).

In the case of `O=C(O)C1Nc2c(Cl)cc(Cl)cc2C2C=CCC12` (stereo not given), the displacement is 78% (active).

As for `N#Cc1c(NC(=O)CCN2C(=O)c3ccccc3C2=O)sc2c1CCCC2`, the displacement was 72.6% (active).

`O=C(CN(Cc1ccco1)C(=O)CNS(=O)(=O)c1ccccc1)NC1CCCCC1`: the displacement was 5.9% (inactive).

For `Nc1ccc2c(c1)C(=O)N(c1ccccc1)C2=O`, the displacement is 8.5% (inactive).

Consider `Cc1c(NS(=O)(=O)c2cc(Cl)ccc2Cl)cccc1[N+](=O)[O-]`, for which the displacement was -2.4% (inactive).

As for `Cc1c(C(=O)O)cccc1-n1c(=O)c2cc3c(=O)n(-c4cccc(C(=O)O)c4C)c(=O)c3cc2c1=O`, the displacement was -1.1% (inactive).

Turning to `CCOC(=O)c1[nH]cnc1C(=O)Nc1ccccn1`, the displacement is -29.4% (inactive) and -2.5% (inactive).

`O=C1NC(=S)N/C1=C\c1ccc(-c2cc([N+](=O)[O-])ccc2Br)o1`: the displacement was 51.2% (active).

With `CCOC(=O)c1c(NC(=O)c2cccnc2)sc2c1CCCC2`, the displacement is 6.4% (inactive).

For `COc1cccc(C(=O)NC2CC3CCCC(C2)N3CC(=O)Nc2ccc(N(C)C)cc2)c1` (stereo not given), the displacement was 2.7% (inactive).

In the case of `COc1cc(C(=O)O)c(-n2c(C)ccc2C)cc1OC`, the displacement was 6.6% (inactive).

With `CC1CCCCN1c1nnc(N)s1` (stereo not given), the displacement was 0.6% (inactive).

With `Cc1c(Cl)cccc1N=C1NC(=O)/C(=C/c2ccc(O)c([N+](=O)[O-])c2)S1`, the displacement was 13.2% (inactive).

For the compound `O=c1[nH]c(=S)n(-c2cccc(Cl)c2)c(O)c1/C=C1/C=CC=N1`, the displacement was 10% (inactive).

On to `O=C1NN(c2ccc(F)c(Cl)c2)C(=O)/C1=C\c1ccc(-c2cccc(C(=O)O)c2)o1`, for which the displacement is 5.7% (inactive).

Turning to `N#C/C(=C\c1ccc(-c2ccc(C(=O)O)cc2)o1)C(=O)NCc1ccco1`, the displacement was -4.4% (inactive).

Turning to `Cc1cc(Cl)c2cc(C(=O)O)ccc2n1`, the displacement was 2.8% (inactive).

As for `O=C(c1coc(=O)c(Br)c1)N1CCCc2ccccc21`, the displacement was 6.5% (inactive).

With `Cc1cc(Br)cc2c(N=Nc3cccc4cccnc34)c(O)n(C)c12`, the displacement is 3.2% (inactive).

As for `Cc1ccc(C)n1Cc1ccc(C(=O)O)cc1`, the displacement is 103% (active) and 21.6% (inactive).

Regarding `CCOc1ccc(-c2cc(OCC)c3c(C)oc(C)c3c(=[O+]CC)c2)cc1`, the displacement was -5.4% (inactive).

For `N#Cc1cccc(-n2c(-c3ccccc3)nnc2-c2ccccc2)c1C#N`, the displacement is -2.8% (inactive).

For `CC(C)Oc1c(I)cc(I)cc1/C=C(/C#N)c1nc2ccccc2[nH]1`, the displacement is -0.1% (inactive).

For the compound `NC(=O)c1ccc(NC(=O)Cc2ccc(Cl)cc2)cc1`, the displacement is -3.6% (inactive).

In the case of `Cc1ccc(C)n1-c1cc(C(=O)O)cc(C(=O)O)c1`, the displacement is 8.5% (inactive).

Regarding `CCC(c1nnc(SCc2nc3ccccc3s2)n1Cc1ccccc1)N(C)C` (stereo not given), the displacement was -2.1% (inactive).

With `O=C(N=Nc1c(O)n(Cc2ccccc2)c2ccccc12)c1ccccc1O`, the displacement was 2.1% (inactive).

Take `CCOC(=O)c1c(C)[nH]c(C(=O)COC(=O)C(C)N2C(=O)C3CCCCC3C2=O)c1C` (stereo not given): the displacement is -1.9% (inactive).

As for `Cc1cccc(OCC(=O)N2CCN(C(=O)c3cccs3)CC2)c1`, the displacement was -2.2% (inactive).

For `Cc1cccc(N2C(=O)NC(=O)/C(=C/c3ccc(N(C)C)c(Br)c3)C2=O)c1`, the displacement was 0.9% (inactive).

As for `Oc1c(Cl)cc(Cl)cc1Sc1cc(Cl)cc(Cl)c1O`, the displacement is 7.6% (inactive).

`COc1ccc(C2c3c(oc4ccccc4c3=O)C(=O)N2CC2CCCO2)cc1` (stereo not given): the displacement was -2.4% (inactive).

With `Cc1ccccc1-n1c(O)c(C=C2C=CC=N2)c(=O)[nH]c1=S`, the displacement was 44.3% (inactive).

For the compound `O=S(=O)(c1cc(Cl)cc(Cl)c1O)c1cc(Cl)cc(Cl)c1O`, the displacement is 8.8% (inactive).

Take `O=C1NC(=O)N(c2ccc(Br)cc2)C(=O)/C1=C\C=C\c1ccco1`: the displacement is -7.2% (inactive).

Turning to `COc1cc(/C=C2/SC(=S)NC2=O)cc(Cl)c1OCc1ccc(Cl)cc1Cl`, the displacement is 94.8% (active).

Regarding `O=C1NC(=S)N(c2ccccc2F)C(=O)/C1=C/c1ccc(Sc2ccccc2)o1`, the displacement was 0.9% (inactive).

Consider `O=C(NC1CC2CCCC(C1)N2C(=O)NC1CCCCC1)c1ccccc1` (stereo not given), for which the displacement was 0.4% (inactive).

For the compound `COc1cc(/C=C2/SC(=S)NC2=O)cc(Cl)c1OCc1ccccc1F`, the displacement was -0.4% (inactive).

On to `COc1cccc(C2NC(=O)NC(C)=C2C(=O)OCCc2ccccc2)c1OC` (stereo not given), for which the displacement was -3% (inactive).

On to `CC(C)c1ccc(-c2nc(N)c3c(=O)oc4ccccc4c3n2)cc1`, for which the displacement was 0.4% (inactive).

As to `CCOC(=O)c1c(C)nc(-c2ccccc2)nc1NC(C)=O`, the displacement was 0.2% (inactive) and 7.4% (inactive).

As for `COc1ccccc1C=C1C(=O)NC(=S)N(c2ccccc2F)C1=O`, the displacement is 4% (inactive).

Consider `S=c1[nH]nc(-c2cccc(Cl)c2)n1-c1ccccc1`, for which the displacement is 4% (inactive).

On to `CCOC(=O)c1[nH]cnc1C(=O)NCc1ccccc1`, for which the displacement is 88.8% (active).

`O=C1NC(=O)N(c2ccc(Br)cc2)C(=O)/C1=C/c1ccco1`: the displacement is 54% (active).

As for `Cc1nc(=O)c(-c2ccccc2)c(C)n1-c1ccccc1C(=O)O`, the displacement is 6.5% (inactive).

Consider `CC1=C(C)CC2C(=O)N(c3ccc(Br)cc3)C(=O)C2C1` (stereo not given), for which the displacement was 4.3% (inactive).

As to `Cc1ccc(C)n1-c1cc(C(=O)O)ccc1Cl`, the displacement is 89.5% (active).

For the compound `O=c1nc(/C=C/c2cc([N+](=O)[O-])ccc2Cl)cc(C(F)(F)F)[nH]1`, the displacement was 3.5% (inactive).

For the compound `NC1=NC(=O)/C(=C/c2ccc(-c3ccc([N+](=O)[O-])cc3Br)o2)S1`, the displacement is 44.5% (inactive).

Regarding `Cc1cc(C)n(Cc2ccc(C(=O)O)cc2)n1`, the displacement is -8.4% (inactive).

Consider `CCOc1ccc(N2C(=O)/C(=C/c3ccc(N(CC)CC)o3)C(=O)NC2=S)cc1`, for which the displacement was -73.8% (inactive).

Take `CCN1CCN(P2(=O)C=C(c3ccccc3)OC(c3ccccc3)=C2)CC1`: the displacement was 1.1% (inactive).

`O=C1NN(c2cccc(Cl)c2)C(=O)/C1=C\c1ccc(-c2cccc(C(=O)O)c2)o1`: the displacement was 55.5% (active).

`C=CCN1C(=O)/C(=C\c2ccc([N+](=O)[O-])o2)C(=O)NC1=S`: the displacement was 95.9% (active).

In the case of `Cc1ccc(-n2[nH]c(=O)c(/C=c3/c(C)c(C#N)c4nc5ccccc5n4c3=O)c2O)cc1C`, the displacement was 83% (active).

For the compound `Cc1nc(=O)c(-c2ccccc2)c(C)n1-c1ccc(O)c(C(=O)O)c1`, the displacement was -3.3% (inactive).

Regarding `CCOc1ccc(N2C(=O)/C(=C/c3ccc(I)o3)C(=O)NC2=S)cc1`, the displacement is 96.7% (active).

As to `CC(C)c1ccc(NC(=O)C(c2ccc3c(c2)OCO3)N2CCC3(CC2)OCCO3)cc1` (stereo not given), the displacement is -2.7% (inactive).

For the compound `Cc1cccc(-c2cc3nc(C)cc(NCCCN(C)C)n3n2)c1`, the displacement is 4.1% (inactive).

On to `Cc1ccc(C)n1-c1ccc(O)c(C(=O)O)c1`, for which the displacement was 98.2% (active).

With `COc1ccc(CC(=O)c2cc(OC)c(OC)cc2CC(=O)O)cc1OC`, the displacement was -0.7% (inactive).

For the compound `CCOC(=O)c1ccc(N2N=C(C)/C(=C/C=C/c3ccco3)C2=O)cc1`, the displacement was 0.7% (inactive).

Take `CCN(CC)c1nc(C)cc(COC)c1C#N`: the displacement is 2.1% (inactive).

As for `N#Cc1c2c(c(NCCCCO)n3c1nc1ccccc13)CCC2`, the displacement is 55% (active).

Consider `Cc1c(C(=O)Nc2ccc(-c3nc4cc(Cl)ccc4o3)cc2)cccc1[N+](=O)[O-]`, for which the displacement is -7% (inactive).

For `COCC(=O)Nc1nc(-c2ccccc2)c(C)s1`, the displacement is -1.9% (inactive).

As to `N#Cc1c(NC(=O)CCCN2C(=O)c3ccccc3C2=O)sc2c1CCCC2`, the displacement was 2.9% (inactive).

For `Cc1nc(=O)c(-c2ccccc2)c(C)n1-c1ccc(C(=O)O)c(O)c1`, the displacement is 0.2% (inactive).

As to `O=C(CNC(=O)c1ccc(Cl)cc1Cl)c1ccccc1`, the displacement is 1.6% (inactive).

On to `O=C(O)c1cccc(N2C(=O)c3ccc4c5c(ccc(c35)C2=O)CC4)c1`, for which the displacement is 70% (active).

As for `Cc1ccc(NC2=C(Cl)C(=O)N(c3ccccc3Cl)C2=O)cc1C`, the displacement was 0.5% (inactive).

Regarding `COc1cc(OC)cc(C(=O)N2CCN(C(=O)c3cccc(F)c3)CC2)c1`, the displacement is 2.3% (inactive).

Take `O=C1NC(=S)N(c2ccccc2F)C(=O)/C1=C/c1ccc(I)o1`: the displacement was 81.7% (active).

On to `O=C(CCCC(=O)N1CCCCC1)NCc1ccco1`, for which the displacement was -1.6% (inactive).

For `O=C1N/C(=N/N=C/c2ccccc2)SC1Cc1ccccc1Cl` (stereo not given), the displacement was -1.4% (inactive).

As for `O=C(COc1ccc(Cl)cc1Cl)NNC(=O)CN1C(=O)/C(=C/c2ccc(Cl)cc2Cl)SC1=S`, the displacement is 0.4% (inactive).
